Laboratory results as given in PubChem BioAssay.
Active and inactive are the calls of the source.

Assay: forskolin-driven CRE-LacZ activity in PC12 – cell-based, CRE-LacZ reporter, forskolin-stimulated, primary screen (AID 1146);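 also: PC12 cells with 6xCRE LacZ reporter stimulated by forskolin 10 µM; beta-galactosidase reporter signal reflecting CREB driven transcription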
Conditions: luminescence, 4.5 h, higher = more signal, called active from +8 up or from −8 down

z-score, inactive:
COCCOC(=O)N1C(=O)[C@@]2(c3ccccc31)[C@H](c1ccc(OCCO)cc1)N1[C@H](c3ccccc3)[C@H](c3ccccc3)OC(=O)[C@H]1[C@@H]2C(=O)N1CCc2cc(OC)c(OC)cc2C1 2.12
O=C(CS)NCCCCCNC(=O)[C@H]1C[C@H]2C(=O)NCC(=O)N2[C@H]1c1cccc(OCCO)c1 0.0277
CCCC[C@@H]1C[C@H]1[C@@H](NC(=O)c1cccnc1)c1ccc(Cl)cc1 0.834
CCCCCCCCCCC(O)C1C=CC2C(=O)NC(=O)C2N1Nc1ccc(Cl)cc1Cl (stereo not given) -0.407
O=C1O[C@H](c2ccccc2)[C@H](c2ccccc2)N2[C@H]1[C@@H](C(=O)N1CCN(c3ncccn3)CC1)[C@]1(C(=O)Nc3ccc(C#CC4=CCCCC4)cc31)[C@H]2c1ccccc1OCCO -0.111
CCCCC(O)C1C=CC2C(=O)N(C)C(=O)C2N1N1CCCCC1 (stereo not given) 0.47
O=C1OCCC=C[C@H]2OC34C=CCN(c5ccc(Cl)cc5)C(=O)[C@H]3N(CCCO)C(=O)[C@@H]4C12 (stereo not given in full) -0.336
CO[C@H]1O[C@H](CO)[C@@H](OC(=O)Nc2cccc(F)c2)[C@H](OC(=O)Nc2ccccc2)[C@H]1OC(=O)Nc1ccccc1 -1.22
C#CCOc1ccc(C[C@@H](C(=O)OC)N(CC#C)[C@@H](/C=C/C2CC2)[C@H](O)Cc2ccccc2)cc1 1
CCCCCCc1nc(-c2ccc(-c3ccc(Cl)c(Cl)c3)o2)c(C)c2c1[Si](C(C)C)(C(C)C)OC2 0.246
